Values joined by “and” are separate entries in the source; they are usually repeats but may differ in a detail not shown here. Identical values can stand only once. Inconclusive results are not listed. Active and inactive are the calls of the source. Calls come from the whole dose curve; as a rule, active = well fitted inhibition curve with a large enough effect; inconclusive = small, poorly fitted or top-dose-only effect, or effect the other way; inactive = no such curve, though single readings can be large or run the other way.
What follows are compounds tested against Nuclear receptor ROR-gamma (Mus musculus) (UniProt P51450) (assay: Secondary confirmation assay for inhibitors of ROR gamma transcriptional activity). Settings: Drosophila S2 Gal4-RORgamma UAS-luciferase reporter, 20 h; series mostly up to 92.2 µM; activity change, negative = inhibition: at the top concentration.
Description: NIH Molecular Libraries Probe Production Network [MLPCN] NIH Chemical Genomics Center [NCGC] MLPCN Grant: R03 DA026211-01 Assay Provider: Dan Littman, New York University Keywords: NIH Roadmap, MLPCN, MLI, MLSMR, qHTS, NCGC, qHTS, nuclear hormone receptor, retinoic acid-related orphan receptor, ROR gamma Assay Overview: The retinoic acid-related orphan receptor (ROR) gamma is a transcription factor that has a central role in the differentiation of Th17 cells, a subset of T helper cells that secrete the inflammatory cytokines IL-17, IL-17F, and IL-22. Th17 cells have been implicated in graft versus host disease, autoimmune disease and asthma. ROR gamma is induced in naive T helper cells in the presence of TGF-beta combined with IL-6, IL-21, or IL-23, and thereafter directs the expression of the Th17 lineage cytokines. To study the mechanism of action of ROR gamma, an insect cell-based assay was screened. This Drosophila Schneider cell line was stably transfected with two vectors: a gene expressing a fusion of the Gal4 DNA binding domain and ROR gamma transactivation domain under the control of the metallothionine promoter and a Photinus luciferase reporter regulated by the Gal4 binding site enhancer, UAS. […] Small molecule inhibitors of ROR gamma activity are detected by a decrease in luciferase reporter activity.
Assay Protocol Summary: For screening, 600 cells in 4 uL/well were dispensed into white solid 1536-well plates (Grenier) using a solenoid-based dispenser. Following transfer of 23 nL compound or DMSO vehicle by a pin tool, the plates were incubated 1 hr at ambient temperature, and 1 uL/well copper sulfate (700 uM final concentration) was added. The plates were centrifuged 15 s at 1000 RPM and incubated 20 hr at ambient temperature. After addition of 1.5 uL Photinus luciferase detection reagent, the plates were incubated 10 min at ambient temperature and then read by an ViewLux (Perkin Elmer) to detect luminescence. Keywords: NIH Roadmap, MLPCN, MLI, MLSMR, qHTS, NCGC, qHTS, nuclear hormone receptor, retinoic acid-related orphan receptor, ROR gamma

Sequence of Nuclear receptor ROR-gamma (Mus musculus) (P51450 whole entry, looked up, the tested form may be a part): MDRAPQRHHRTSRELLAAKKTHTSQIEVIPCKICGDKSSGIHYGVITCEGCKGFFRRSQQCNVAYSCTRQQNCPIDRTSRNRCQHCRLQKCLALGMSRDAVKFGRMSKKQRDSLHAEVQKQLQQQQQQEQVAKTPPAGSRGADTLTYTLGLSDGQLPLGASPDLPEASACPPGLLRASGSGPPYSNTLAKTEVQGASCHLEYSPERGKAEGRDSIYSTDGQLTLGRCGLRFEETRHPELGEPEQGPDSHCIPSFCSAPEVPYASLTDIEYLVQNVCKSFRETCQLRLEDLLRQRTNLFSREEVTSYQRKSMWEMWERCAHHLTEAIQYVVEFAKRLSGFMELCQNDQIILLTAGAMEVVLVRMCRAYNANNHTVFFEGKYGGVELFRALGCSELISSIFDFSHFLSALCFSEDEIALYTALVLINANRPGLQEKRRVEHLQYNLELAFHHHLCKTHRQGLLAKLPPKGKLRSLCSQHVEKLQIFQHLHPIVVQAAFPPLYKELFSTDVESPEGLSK

Activity change, negative = inhibition, inactive:
COc1ccc(C(CC(=O)Nc2ccc(F)cc2)c2ccccc2)cc1 (stereo not given) -71.9%
COc1cc(O)c(C(CC(=O)N2CCCC(C(=O)N3CCCCC3)C2)c2ccc3c(c2)OCO3)c(OC)c1 (stereo not given) 30%
COc1cc(O)c(C(CC(=O)N2CC(C)NC(C)C2)c2ccc3c(c2)OCO3)c(OC)c1 (stereo not given) -16.5%
COc1ccc(CNC(=O)[C@@H](NC(=O)C2CCN(C(=O)[C@@H]3CCCN3C(=O)OC(C)(C)C)CC2)C(C)C)cc1 -21%
COc1cc(O)c(C(CC(=O)NC2CCC(C)CC2)c2ccc3c(c2)OCO3)c(OC)c1 (stereo not given) -23.7%
COc1cc(O)c(C(CC(=O)N(Cc2ccccc2)Cc2ccccc2)c2ccc3c(c2)OCO3)c(OC)c1 (stereo not given) -6.12%
COc1cc(O)c(C(CC(=O)N2CCOCC2)c2ccc(OC)c(OC)c2)c(OC)c1 (stereo not given) -16.7%
CCC(=O)C1CCCN(C(=O)CC(c2ccc3c(c2)OCO3)c2c(O)cc(OC)cc2OC)C1 (stereo not given) 2.25%
COc1cc(O)c(C(CC(=O)N2CCc3ccccc3C2)c2ccc3c(c2)OCO3)c(OC)c1 (stereo not given) -29.7%
COc1cc(O)c(C(CC(=O)N2CCCC(COc3ccc(F)cc3)C2)c2ccc3c(c2)OCO3)c(OC)c1 (stereo not given) -4.08%
COc1cc(O)c(C(CC(=O)N2CCCC(C)C2)c2ccc(-c3ccccc3)cc2)c(OC)c1 (stereo not given) -26%
COc1cc(O)c(C(CC(=O)NC2CCCc3ccccc32)c2ccc3c(c2)OCO3)c(OC)c1 (stereo not given) 11.2%
COc1ccc(C(CC(=O)N2CCCC(C)C2)c2c(O)cc(OC)cc2OC)c(OC)c1 (stereo not given) -12.9%
COc1ccc(C(CC(=O)N2CCCC(C)C2)c2ccccc2)cc1 (stereo not given) 23.9%
COc1cc(O)c(C(CC(=O)Nc2cccc3ccccc23)c2ccc3c(c2)OCO3)c(OC)c1 (stereo not given) -23.2%

Potency, active:
COc1cc(OC)c(C(CC(=O)N2CC(C)CC(C)C2)c2ccc3c(c2)OCO3)c(OC)c1 (stereo not given) 4.57 µM
COC(=O)Cn1c(CN2CCc3ccccc3C2)nc2c1c(=O)n(C)c(=O)n2C 6.45 µM
COc1cc(O)c(C(CC(=O)N2CC(C)OC(C)C2)c2ccc3c(c2)OCO3)c(OC)c1 (stereo not given) 1.29 µM
Cc1nn(-c2cc(C)c3ccccc3n2)c2c1C1C(C2)C1(C)C (stereo not given) 3.63 µM
COc1ccc(C(CC(=O)N2CCCC(C)C2)c2c(O)cc(OC)cc2OC)cc1 (stereo not given) 2.29 µM
CN1CCN(C(=O)CCN2C(=O)/C(=C/c3ccccc3Cl)SC2=S)CC1 28.8 µM
O=C(CCCOc1ccccc1)Nc1nc2ccccc2[nH]1 7.24 µM
COc1ccc(C)c(O)c1C(CC(=O)N1CCCC(C)C1)c1ccc2c(c1)OCO2 (stereo not given) 40.7 µM
COc1cc(OC)c(C(CC(=O)N2CC(C)CC(C)C2)c2ccc3c(c2)OCO3)c(OCC(N)=O)c1 (stereo not given) 11.5 µM
COc1cc(O)c(C(CC(=O)N2CCC(C)CC2)c2ccc(C)cc2)c(OC)c1 (stereo not given) 14.4 µM
CCOc1cccc(-c2cc(-c3n[nH]c(=S)n3CC)c3ccccc3n2)c1 2.29 µM and 1.82 µM
C=C1Nc2c(-c3ccc(F)cc3)cnn2C(N)=C1c1ccccc1 0.0911 µM
CCC1CCCN(C(=O)CC(c2ccc3c(c2)OCO3)c2c(O)cc(OC)cc2OC)C1 (stereo not given) 3.23 µM
COc1cc(OC)c(C(CC(=O)N2CCCC(C)C2)c2ccc3c(c2)OCO3)c(OCc2ccccc2)c1 (stereo not given) 6.45 µM
CCNC(=O)CCc1nc(-c2ccc(C(C)(C)C)cc2)no1 0.512 µM
O=C(NC(=S)Nc1nc(-c2ccccc2)cs1)c1cccnc1 5.12 µM
COc1ccc(OC)c(NC(=S)N(CCc2c(C)[nH]c3ccccc23)Cc2cccs2)c1 12.9 µM
Cc1cccc(-c2nc3cc(NC(=O)C4CCCO4)ccc3o2)c1 (stereo not given) 0.724 µM
COc1cc(O)c(C(CC(=O)N2CC(C)CC(C)C2)c2ccc3c(c2)OCCO3)c(OC)c1 (stereo not given) 0.645 µM
Cc1ccc(C(=O)O/N=C/c2ccc(N(C)C)cc2)cc1 32.3 µM
COc1cc(O)c(C(CC(=O)N2CCCCC2C)c2ccc3c(c2)OCO3)c(OC)c1 (stereo not given) 25.7 µM
CC(C)(C)c1ccc([S+](=O)([O-])Nc2ccccc2C(O)(C(F)(F)F)C(F)(F)F)cc1 16.2 µM
Cc1ccc(OCCCC(=O)Nc2nc3ccccc3[nH]2)cc1 7.24 µM
COc1cc(OC)c(C(CC(=O)N2CC(C)CC(C)C2)c2ccc3c(c2)OCO3)c(OCC#N)c1 (stereo not given) 7.24 µM
COc1ccccc1CNC(=O)[C@@H](NC(=O)C1CCN(C(=O)[C@@H]2CCCN2C(=O)OC(C)(C)C)CC1)C(C)C 12.9 µM

From PubChem BioAssay AID489037 (National Center for Advancing Translational Sciences (NCATS), 2010)
